This is one part of a sample in which hits are shown more often than they occur.
Dicer inh: blocks human Dicer maturation of pre-miR-21 | actives 6% (n = 47,000) | z-score at 25 µM | Q9UPY3 | AID 1347074 | cat-ELCCA pre-miR-21 Dicer processing, chemiluminescence; stronger effect = higher value; in the data active = z-score above about 3, passing the limit was not always enough;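 note: plate controls were vehicle for no effect and no enzyme for full effect; higher signal means more uncleaved substrate so more Dicer inhibition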
Numbers without * were called inactive.

SMILES	Dicer inh
CC(C)N=C(C(=O)NC(C)C)C(F)(F)F	0.51
O=C(Nc1ccccc1)c1nc(-c2ccccc2)n(-c2ccccc2)n1	0.27
CN(C)CCNc1oc(-c2ccc(F)cc2)nc1C#N	0.39
Cc1ccc(NS(=O)(=O)c2cccs2)cc1	0.16
Cc1cc(C)c2c(n1)sc1c(Sc3nnc(-c4cccs4)o3)ncnc12	-2.23
CCCOC(=O)C1=C(C)NC2=C(C(=O)CC(c3ccc(Cl)cc3)C2)C1c1ccc(O)cc1 (configuration not stated)	4.66*
CCOC(=O)c1c(C)oc2ccc(NS(=O)(=O)c3cccs3)cc12	-0.75
Cc1ccc(NC(=S)/N=C(\N)C(C)C)cc1	-0.11
COc1ccc(C2C(C(=O)OC(C)(C)C)C(=O)CC(C)(O)C2C(=O)OC(C)(C)C)cc1 (configuration not stated)	2.34
CC1=C(C(=O)OCc2ccccc2)C(c2cccnc2)C2=C(CC(c3ccccc3)CC2=O)N1 (configuration not stated)	-0.15
NC(N)=NC(N)=Nc1ccccc1Oc1ccc(Cl)cc1Cl	-0.48
CSc1ccc(C)c(NC(=O)N(Cc2ccccc2)C(=O)CC#N)c1	-0.28
COc1ccc(N2C(=O)C3C4c5ccccc5C(c5ccccc54)C3C2=O)cc1 (configuration not stated)	1.49
CC(=O)N1N=C(c2cc(C)ccc2[N+](=O)[O-])OC1c1ccc(N(C)C)cc1 (configuration not stated)	-2.78
Cc1cc2n(n1)C(c1ccccc1Cl)Nc1c(C)cccc1-2 (configuration not stated)	5.93*
Cc1nn2c3c(cnc2c1-c1ccc(Cl)cc1)C(=O)CC(c1cccs1)C3 (configuration not stated)	-0.48
CCOC(=O)Cc1csc(NC(=O)CSc2nc3ccccc3c(=O)[nH]2)n1	-1.35
COC(=O)c1sccc1NC(=O)CC1C(=O)NCCN1S(=O)(=O)c1ccccc1C#N (configuration not stated)	0.75
CCOC(=O)c1cnn2c(C)cc(-c3ccc(F)cc3)nc12	-0.57
COc1cccc(=O)c2c(C)n(-c3ccc(C(=O)O)cc3)c(C)c12	2.09
O=C(CCSc1nc(-c2ccc3c(c2)OCO3)cc(C(F)(F)F)n1)N1CCCC1	0.35
O=C(O)c1ccccc1C(=O)c1ccc(-c2ccccc2)cc1	-0.68
CC(C)(C)c1nnc(-c2cccc([N+](=O)[O-])c2)o1	-1.03
COc1ccccc1C1N=C(N)Nc2nc3ccccc3n21 (configuration not stated)	34.3*
Cc1cc2n(n1)C(c1cccc(Cl)c1)Nc1c(C)cccc1-2 (configuration not stated)	6.22*
SMILES	Dicer inh
CCc1nc(SCC(=O)c2ccc(F)cc2)n[nH]1	3.18
CC(C)(C)NC(=S)N/N=C/c1ccccc1Cl	-0.13
CCOc1cccc(C2c3c(oc4ccc(F)cc4c3=O)C(=O)N2Cc2ccc3c(c2)OCO3)c1 (configuration not stated)	0.22
CC1=C(C(=O)OCC2CCCO2)C(c2ccc3c(c2)OCO3)C2=C(CC(C)(C)CC2=O)N1 (configuration not stated)	1.42
COc1ccc(-c2c(C)nn3c(N)c(-c4ccc(Cl)cc4)cnc23)cc1OC	5.46
CCCc1cc(=O)oc2cc(OCC(=O)NNS(=O)(=O)c3cccc(Cl)c3)ccc12	0
COc1ccc(-c2nc3c4c5c(sc4ncn3n2)CCCC5)cc1OC	0.55
N#CC1=C(O)Cn2c1nc(=O)c1ccccc12	0.08
CCOC(=O)c1ncn(Cc2ccccc2)c1N	3.44*
CC1=CC(C)(C)N(C(=O)c2ccc(F)cc2)c2cc3c(cc21)OCO3	4.58*
CCOCCOC(=O)C1=C(C)NC2=C(C(=O)CCC2)C1c1ccccc1OC(C)C (configuration not stated)	-0.59
Cn1c(=O)c2[nH]c(NCCc3ccccc3)nc2n(C)c1=O	1.01
O=C(NCc1ccc(Cl)c(Cl)c1)c1c(C(F)(F)F)ccnc1Oc1ccccc1	0.42
Oc1ccc(F)cc1-c1ccnc2cc(-c3ccccc3)nn12	5.99
O=C1CCC(=O)N1c1nccs1	3.23*
O=c1[nH]n(CCO)c(=O)c2ccccc12	0.19
Cc1ccc(-c2cn3c4ccccc4nc3n2CCCN2CCCCC2)cc1	2.85
CCOC(=O)c1cc(C#N)c(Sc2ccccc2N)nc1C(F)(F)F	-2
CCSCCOC(=O)C1=C(C)NC2=C(C(=O)CC(C)(C)C2)C1c1ccc(OC)cc1OC (configuration not stated)	2.49
COc1ccc(-c2nc(-c3ccc(Cl)cc3)no2)cc1	4.19*
COc1ccc(OC)c(CN2CCN(Cc3ccc(OC)c(Br)c3)CC2)c1	-0.14
COc1cc(C2C(C(=O)OCC3CCCO3)=C(C)NC3=C2C(=O)CC(C)(C)C3)cc(Cl)c1O (configuration not stated)	1.13
S=c1[nH]nc(C2c3ccccc3Oc3ccccc32)o1	0.79
CC(C)NC(=O)NNc1ccc(-c2csnn2)cc1	0.63
Cc1cc(Cl)cc(C)c1OCCn1ccnc1	1.18
SMILES	Dicer inh
NC(=O)c1nnn(Cc2ccc(F)cc2)c1N	-0.15
COc1ccc(C2CC(=O)c3cnn(-c4nc(C)cc(C)n4)c3C2)cc1OC (configuration not stated)	-0.72
O=C(/C=C/c1cc(-c2ccccc2)c(C(F)(F)F)s1)c1ccc(Cl)cc1	0.16
CCNCC(=O)Nc1c(C)cccc1C	1.8
N#Cc1c(-c2ccc(Cl)cc2)nc(N/N=C/c2cccs2)[nH]c1=O	3.52*
Cc1[nH]c2ccccc2c(=O)c1CN(C)C	-0.83
CCc1c(O)nc(SCC(=O)N2CCc3ccccc32)n(-c2ccccc2)c1=O	-1
COc1ccc(-c2cc3nccc(-c4ccccc4O)n3n2)cc1	1.98
Cc1nn(C)c(N2CCOCC2)c1[N+](=O)[O-]	-0.97
COc1ccccc1C1Nc2ccc3ncccc3c2C2=C1C(=O)CC(C)(C)C2 (configuration not stated)	1.18
COc1cc2nc3c4ccccc4n(C(C)C)c3nc2cc1OC	3.4*
CCOc1cccc(=O)c2c(C)n(-c3ccc(OC)cc3)c(C)c12	-0.08
CSC(=NC(=O)c1c(Cl)cccc1Cl)N1CCCC(C)C1 (configuration not stated)	-0.22
O=C1CNC(=S)N1Cc1ccc(Cl)cc1	-0.06
COc1ccc(C2CC(=O)C3=C(C2)NC(C)=C(C(=O)OC(C)C)C3c2ccccc2C)cc1OC (configuration not stated)	-0.01
CCN1CCN(Cc2ccc3cccnc3c2O)CC1	-1.24
COc1ccc(S(=O)(=O)Nc2c(C)cc(O)cc2C)cc1	5.2*
Oc1ccccc1C1=NN2C(C1)c1cc(Cl)ccc1OC2c1ccncc1 (configuration not stated)	2.58
N=C1C(c2nc3ccccc3s2)=C(O)CN1Cc1ccccc1	0.75
O=C(CSc1nc2ccccc2nc1N1CCOCC1)NC1CCCC1	2.05
CCOC(=O)/C(C#N)=C/c1ccccc1Cl	-1.22
CCCC(CC(=O)O)(C(=O)O)c1ccccc1 (configuration not stated)	-0.72
Cc1cc(N=Cc2ccccc2O)no1	4.47*
O=C(NCC1c2ccccc2CCN1C(=O)CN1CCOCC1)C1CCCCC1 (configuration not stated)	4.47*
Cc1cccc(NC(C(=O)O)c2ccccc2)c1 (configuration not stated)	5.38*
O=C1NN=C(c2ccccc2)/C1=C1\OC(c2ccccc2)=CS1	-3.58

Screening results from PubChem BioAssay.
